Assay [1] deals with T1, Serine/threonine-protein kinase Nek9 (Homo sapiens) (UniProt Q8TD19).
T1 sequence (whole entry): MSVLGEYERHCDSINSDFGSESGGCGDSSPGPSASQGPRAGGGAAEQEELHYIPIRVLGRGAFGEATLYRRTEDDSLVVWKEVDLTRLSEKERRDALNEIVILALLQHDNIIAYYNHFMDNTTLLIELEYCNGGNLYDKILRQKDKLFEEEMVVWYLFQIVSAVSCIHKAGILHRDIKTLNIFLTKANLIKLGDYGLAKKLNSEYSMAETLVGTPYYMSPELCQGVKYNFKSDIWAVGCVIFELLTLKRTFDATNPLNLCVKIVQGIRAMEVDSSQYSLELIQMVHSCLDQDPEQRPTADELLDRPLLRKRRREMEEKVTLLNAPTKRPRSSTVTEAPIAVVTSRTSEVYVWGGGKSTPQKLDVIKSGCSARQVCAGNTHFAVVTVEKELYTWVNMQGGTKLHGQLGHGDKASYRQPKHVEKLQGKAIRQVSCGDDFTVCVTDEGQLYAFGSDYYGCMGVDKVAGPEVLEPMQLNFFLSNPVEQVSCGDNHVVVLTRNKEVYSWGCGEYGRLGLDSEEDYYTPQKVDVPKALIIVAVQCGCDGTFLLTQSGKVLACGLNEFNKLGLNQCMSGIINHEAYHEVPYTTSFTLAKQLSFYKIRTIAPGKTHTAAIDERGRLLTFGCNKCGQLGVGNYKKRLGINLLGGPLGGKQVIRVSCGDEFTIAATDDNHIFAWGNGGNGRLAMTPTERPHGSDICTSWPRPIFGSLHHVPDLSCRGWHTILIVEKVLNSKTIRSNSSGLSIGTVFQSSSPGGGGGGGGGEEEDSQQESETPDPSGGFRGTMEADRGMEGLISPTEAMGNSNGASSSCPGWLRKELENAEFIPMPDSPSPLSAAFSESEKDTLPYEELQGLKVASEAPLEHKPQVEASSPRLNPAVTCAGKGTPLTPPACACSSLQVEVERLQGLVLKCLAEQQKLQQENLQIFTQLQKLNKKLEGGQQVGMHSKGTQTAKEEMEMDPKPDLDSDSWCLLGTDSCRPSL
The following applies: at 1 µM.

In assay [2] the target is Serine/threonine-protein kinase PLK1 (Homo sapiens) (UniProt P53350). The following applies: at 0.1 µM.
Assay [3] has the same target. The conditions noted are these: at 1 µM.
For assay [4], the target named is T2, Dual specificity protein kinase TTK (Homo sapiens) (UniProt P33981).
T2 sequence (whole entry): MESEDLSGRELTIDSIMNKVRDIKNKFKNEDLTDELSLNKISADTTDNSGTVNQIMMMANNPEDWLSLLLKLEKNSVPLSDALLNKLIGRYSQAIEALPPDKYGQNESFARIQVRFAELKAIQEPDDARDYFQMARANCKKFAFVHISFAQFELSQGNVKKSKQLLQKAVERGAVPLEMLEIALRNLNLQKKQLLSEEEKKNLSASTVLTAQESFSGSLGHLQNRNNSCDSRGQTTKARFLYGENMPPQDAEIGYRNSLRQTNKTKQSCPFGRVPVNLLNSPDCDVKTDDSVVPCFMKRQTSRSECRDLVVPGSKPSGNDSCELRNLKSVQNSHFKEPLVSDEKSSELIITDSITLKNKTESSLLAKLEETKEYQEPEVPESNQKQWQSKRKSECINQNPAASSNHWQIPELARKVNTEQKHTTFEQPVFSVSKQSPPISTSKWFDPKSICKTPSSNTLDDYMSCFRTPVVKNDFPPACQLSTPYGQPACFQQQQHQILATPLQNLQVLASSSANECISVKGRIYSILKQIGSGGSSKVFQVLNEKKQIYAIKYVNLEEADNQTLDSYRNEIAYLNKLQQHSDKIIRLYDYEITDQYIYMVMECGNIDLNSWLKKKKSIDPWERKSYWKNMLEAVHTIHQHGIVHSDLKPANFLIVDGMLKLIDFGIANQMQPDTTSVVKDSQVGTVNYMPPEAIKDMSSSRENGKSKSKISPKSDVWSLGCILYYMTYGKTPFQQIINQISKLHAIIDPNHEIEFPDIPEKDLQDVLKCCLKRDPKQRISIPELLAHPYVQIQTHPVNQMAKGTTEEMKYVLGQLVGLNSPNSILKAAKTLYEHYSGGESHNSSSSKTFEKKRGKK
The following applies: at 0.1 µM.

For assay [5], the system named is T3, Receptor-type tyrosine-protein kinase FLT3 (Homo sapiens), P36888 [D835Y].
T3 sequence (whole entry): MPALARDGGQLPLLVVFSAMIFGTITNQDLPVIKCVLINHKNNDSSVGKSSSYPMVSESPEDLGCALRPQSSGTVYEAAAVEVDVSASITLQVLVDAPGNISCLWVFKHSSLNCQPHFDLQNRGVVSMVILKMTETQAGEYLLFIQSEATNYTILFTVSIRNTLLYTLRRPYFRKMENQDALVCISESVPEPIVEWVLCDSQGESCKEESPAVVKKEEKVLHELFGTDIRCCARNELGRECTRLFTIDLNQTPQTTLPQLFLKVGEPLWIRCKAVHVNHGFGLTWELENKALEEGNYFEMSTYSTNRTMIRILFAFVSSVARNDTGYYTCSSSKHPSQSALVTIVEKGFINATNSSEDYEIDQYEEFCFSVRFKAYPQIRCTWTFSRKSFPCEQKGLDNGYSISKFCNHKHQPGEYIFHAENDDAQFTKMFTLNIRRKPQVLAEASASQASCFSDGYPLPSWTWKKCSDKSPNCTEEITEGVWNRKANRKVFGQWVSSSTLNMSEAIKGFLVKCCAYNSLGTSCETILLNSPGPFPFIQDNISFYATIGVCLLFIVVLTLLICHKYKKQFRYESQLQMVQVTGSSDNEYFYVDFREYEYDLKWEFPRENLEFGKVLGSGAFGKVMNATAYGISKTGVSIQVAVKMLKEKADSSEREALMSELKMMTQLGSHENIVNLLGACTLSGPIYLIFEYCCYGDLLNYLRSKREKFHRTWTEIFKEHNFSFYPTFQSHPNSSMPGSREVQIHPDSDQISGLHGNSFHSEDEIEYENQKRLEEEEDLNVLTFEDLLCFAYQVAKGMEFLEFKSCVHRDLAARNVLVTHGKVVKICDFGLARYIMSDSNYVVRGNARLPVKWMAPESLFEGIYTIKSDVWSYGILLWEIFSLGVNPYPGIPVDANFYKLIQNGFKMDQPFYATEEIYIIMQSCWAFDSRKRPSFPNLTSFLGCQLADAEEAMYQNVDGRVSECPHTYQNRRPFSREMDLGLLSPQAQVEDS
The following applies: at 1 µM.

Assay [6] deals with Vascular endothelial growth factor receptor 3 (Homo sapiens) (UniProt P35916). The following applies: at 0.1 µM.
Assay [7] shares this target. The following applies: at 1 µM.
Assay [8] has as its target Macrophage colony-stimulating factor 1 receptor (Homo sapiens) (UniProt P07333). The following applies: at 0.1 µM.
The target is the same in assay [9]. The conditions noted are these: at 1 µM.
For assay [10], the target named is Tyrosine-protein kinase Fyn (Homo sapiens) (UniProt P06241). The following applies: at 0.1 µM.
For assay [11] the target is unchanged. The conditions noted are these: at 1 µM.
The target of assay [12] is Tyrosine-protein kinase HCK (Homo sapiens) (UniProt P08631). The conditions noted are these: at 0.1 µM.
Assay [13] shares this target. The conditions noted are these: at 1 µM.
In assay [14] the target is Insulin-like growth factor 1 receptor (Homo sapiens) (UniProt P08069). The conditions noted are these: at 0.1 µM.
For assay [15] the target is unchanged. The following applies: at 1 µM.
Assay [16] concerns the target Insulin receptor (Homo sapiens) (UniProt P06213). The conditions noted are these: at 0.1 µM.
For assay [17] the target is unchanged. The following applies: at 1 µM.
For assay [18], the target named is Insulin receptor-related protein (Homo sapiens) (UniProt P14616). The following applies: at 0.1 µM.
The target is the same in assay [19]. The conditions noted are these: at 1 µM.
For assay [20], the target named is T4, Tyrosine-protein kinase ITK/TSK (Homo sapiens) (UniProt Q08881).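 Further: mean percent inhibition of ITK from the GSK PKIS screen.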
T4 sequence (whole entry): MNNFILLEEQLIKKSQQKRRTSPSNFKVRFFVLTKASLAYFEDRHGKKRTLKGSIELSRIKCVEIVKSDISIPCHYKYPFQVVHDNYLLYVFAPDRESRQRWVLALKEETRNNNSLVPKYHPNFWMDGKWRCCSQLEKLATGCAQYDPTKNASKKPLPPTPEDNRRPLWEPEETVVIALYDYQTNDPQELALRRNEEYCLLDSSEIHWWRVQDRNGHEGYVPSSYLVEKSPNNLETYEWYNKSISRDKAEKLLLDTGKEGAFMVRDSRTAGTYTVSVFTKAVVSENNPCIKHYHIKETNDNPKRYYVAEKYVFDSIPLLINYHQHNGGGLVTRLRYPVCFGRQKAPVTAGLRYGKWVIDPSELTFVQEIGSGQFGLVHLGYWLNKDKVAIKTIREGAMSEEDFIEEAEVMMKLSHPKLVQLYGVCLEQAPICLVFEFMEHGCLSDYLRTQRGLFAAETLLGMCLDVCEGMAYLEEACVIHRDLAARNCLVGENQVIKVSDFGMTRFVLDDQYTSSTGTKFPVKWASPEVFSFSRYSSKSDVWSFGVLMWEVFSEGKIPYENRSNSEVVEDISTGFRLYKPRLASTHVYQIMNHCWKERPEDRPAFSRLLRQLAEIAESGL
The following applies: at 0.1 µM.

SMILES strings stand for the structures.

Insulin receptor-related protein (Homo sapiens), sequence (P14616 27-742 limits assumed): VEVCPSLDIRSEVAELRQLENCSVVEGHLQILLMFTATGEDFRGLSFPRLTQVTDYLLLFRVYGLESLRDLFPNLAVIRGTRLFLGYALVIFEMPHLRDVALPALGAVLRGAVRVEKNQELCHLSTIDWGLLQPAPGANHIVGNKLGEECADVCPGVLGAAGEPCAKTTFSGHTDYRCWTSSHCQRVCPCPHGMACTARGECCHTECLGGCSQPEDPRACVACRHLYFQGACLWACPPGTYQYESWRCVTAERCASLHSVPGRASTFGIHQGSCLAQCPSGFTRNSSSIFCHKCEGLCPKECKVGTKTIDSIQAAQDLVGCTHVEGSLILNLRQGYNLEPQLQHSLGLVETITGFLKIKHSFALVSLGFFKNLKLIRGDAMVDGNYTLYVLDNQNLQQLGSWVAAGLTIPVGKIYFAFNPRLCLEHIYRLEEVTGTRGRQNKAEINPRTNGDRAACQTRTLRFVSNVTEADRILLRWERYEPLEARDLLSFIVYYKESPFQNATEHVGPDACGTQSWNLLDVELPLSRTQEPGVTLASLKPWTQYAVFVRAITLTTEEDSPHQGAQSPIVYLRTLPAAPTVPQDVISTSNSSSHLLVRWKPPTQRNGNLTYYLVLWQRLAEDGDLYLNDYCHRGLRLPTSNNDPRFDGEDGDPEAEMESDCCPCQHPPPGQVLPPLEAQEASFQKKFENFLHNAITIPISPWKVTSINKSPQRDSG
Insulin receptor-related protein (Homo sapiens), sequence (P14616 747-1297 limits assumed): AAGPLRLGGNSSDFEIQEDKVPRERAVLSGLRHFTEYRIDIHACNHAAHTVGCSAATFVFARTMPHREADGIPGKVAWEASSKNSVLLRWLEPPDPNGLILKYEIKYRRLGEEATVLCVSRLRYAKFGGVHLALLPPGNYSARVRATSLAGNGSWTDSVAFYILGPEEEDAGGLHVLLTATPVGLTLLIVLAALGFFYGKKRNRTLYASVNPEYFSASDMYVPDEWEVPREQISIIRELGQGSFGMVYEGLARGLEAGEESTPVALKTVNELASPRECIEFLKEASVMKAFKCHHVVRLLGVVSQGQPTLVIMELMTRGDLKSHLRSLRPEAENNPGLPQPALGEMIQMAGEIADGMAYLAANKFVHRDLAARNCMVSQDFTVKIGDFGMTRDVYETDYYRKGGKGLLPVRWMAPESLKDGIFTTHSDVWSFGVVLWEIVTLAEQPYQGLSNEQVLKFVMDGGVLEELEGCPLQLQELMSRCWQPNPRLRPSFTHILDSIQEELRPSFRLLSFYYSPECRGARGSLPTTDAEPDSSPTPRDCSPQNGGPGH
Vascular endothelial growth factor receptor 3 (Homo sapiens), sequence (P35916 whole entry): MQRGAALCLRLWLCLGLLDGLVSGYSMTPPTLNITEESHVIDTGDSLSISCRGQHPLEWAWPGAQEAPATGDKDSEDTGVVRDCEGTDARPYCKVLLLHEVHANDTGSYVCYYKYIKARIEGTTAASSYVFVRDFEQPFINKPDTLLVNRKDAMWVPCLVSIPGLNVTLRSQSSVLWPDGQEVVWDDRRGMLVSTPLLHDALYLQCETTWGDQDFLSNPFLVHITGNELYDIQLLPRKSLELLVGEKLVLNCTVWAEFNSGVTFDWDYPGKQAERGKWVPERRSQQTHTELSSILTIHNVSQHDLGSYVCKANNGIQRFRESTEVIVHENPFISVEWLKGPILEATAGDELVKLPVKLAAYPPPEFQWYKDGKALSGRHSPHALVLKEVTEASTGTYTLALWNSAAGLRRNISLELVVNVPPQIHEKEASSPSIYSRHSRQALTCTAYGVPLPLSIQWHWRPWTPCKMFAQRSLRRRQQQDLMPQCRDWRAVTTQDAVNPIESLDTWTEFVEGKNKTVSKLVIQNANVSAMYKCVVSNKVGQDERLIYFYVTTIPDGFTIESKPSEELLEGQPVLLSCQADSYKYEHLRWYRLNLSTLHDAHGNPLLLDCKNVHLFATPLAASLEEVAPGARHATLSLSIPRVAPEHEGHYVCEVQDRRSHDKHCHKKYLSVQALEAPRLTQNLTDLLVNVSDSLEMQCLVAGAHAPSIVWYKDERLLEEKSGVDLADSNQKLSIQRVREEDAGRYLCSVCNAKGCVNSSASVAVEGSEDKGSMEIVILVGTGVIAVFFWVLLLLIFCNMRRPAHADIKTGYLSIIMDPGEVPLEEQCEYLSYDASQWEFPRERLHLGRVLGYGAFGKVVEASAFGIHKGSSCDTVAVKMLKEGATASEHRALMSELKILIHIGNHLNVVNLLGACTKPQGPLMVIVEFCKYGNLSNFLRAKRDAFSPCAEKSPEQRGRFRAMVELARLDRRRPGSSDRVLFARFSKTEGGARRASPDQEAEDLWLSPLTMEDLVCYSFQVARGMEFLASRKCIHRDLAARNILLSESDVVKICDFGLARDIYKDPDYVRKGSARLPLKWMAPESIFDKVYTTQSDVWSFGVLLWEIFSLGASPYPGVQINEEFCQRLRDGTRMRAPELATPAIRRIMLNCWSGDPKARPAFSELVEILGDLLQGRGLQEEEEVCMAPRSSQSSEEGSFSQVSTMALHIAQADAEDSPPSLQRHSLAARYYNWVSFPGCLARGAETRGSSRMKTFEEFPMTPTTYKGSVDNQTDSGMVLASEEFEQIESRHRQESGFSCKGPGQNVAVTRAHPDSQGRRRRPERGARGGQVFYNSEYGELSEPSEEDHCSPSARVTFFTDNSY
Tyrosine-protein kinase HCK (Homo sapiens), sequence (P08631 2-526 limits assumed): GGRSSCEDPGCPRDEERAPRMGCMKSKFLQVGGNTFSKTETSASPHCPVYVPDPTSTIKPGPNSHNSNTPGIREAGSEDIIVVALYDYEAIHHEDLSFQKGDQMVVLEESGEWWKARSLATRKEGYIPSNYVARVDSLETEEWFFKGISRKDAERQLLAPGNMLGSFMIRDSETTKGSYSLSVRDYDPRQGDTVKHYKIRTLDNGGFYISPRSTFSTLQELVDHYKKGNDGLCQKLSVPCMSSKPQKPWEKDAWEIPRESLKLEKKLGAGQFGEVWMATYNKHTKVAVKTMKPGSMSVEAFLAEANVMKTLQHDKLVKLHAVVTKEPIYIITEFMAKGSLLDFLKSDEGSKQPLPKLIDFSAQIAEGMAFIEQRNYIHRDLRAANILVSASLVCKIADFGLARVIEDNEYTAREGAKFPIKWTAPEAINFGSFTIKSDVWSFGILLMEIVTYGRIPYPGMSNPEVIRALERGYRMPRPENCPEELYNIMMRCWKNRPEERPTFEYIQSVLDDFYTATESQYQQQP
Tyrosine-protein kinase Fyn (Homo sapiens), sequence (P06241 2-537 limits assumed): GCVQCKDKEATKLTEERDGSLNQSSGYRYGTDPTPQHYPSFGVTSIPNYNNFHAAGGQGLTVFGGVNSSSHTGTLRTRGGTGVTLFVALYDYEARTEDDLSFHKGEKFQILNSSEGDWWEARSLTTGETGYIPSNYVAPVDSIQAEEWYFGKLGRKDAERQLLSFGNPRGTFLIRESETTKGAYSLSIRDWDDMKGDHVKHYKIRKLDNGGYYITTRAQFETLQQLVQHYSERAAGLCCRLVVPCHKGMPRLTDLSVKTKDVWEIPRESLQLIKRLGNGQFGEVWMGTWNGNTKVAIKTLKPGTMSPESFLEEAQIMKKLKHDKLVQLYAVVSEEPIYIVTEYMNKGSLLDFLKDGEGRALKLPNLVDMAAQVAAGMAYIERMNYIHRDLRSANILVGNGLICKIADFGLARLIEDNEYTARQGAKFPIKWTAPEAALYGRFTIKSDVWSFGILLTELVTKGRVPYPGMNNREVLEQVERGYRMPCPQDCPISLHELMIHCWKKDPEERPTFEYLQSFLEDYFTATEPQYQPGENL
Insulin receptor (Homo sapiens), sequence (P06213 28-758 limits assumed): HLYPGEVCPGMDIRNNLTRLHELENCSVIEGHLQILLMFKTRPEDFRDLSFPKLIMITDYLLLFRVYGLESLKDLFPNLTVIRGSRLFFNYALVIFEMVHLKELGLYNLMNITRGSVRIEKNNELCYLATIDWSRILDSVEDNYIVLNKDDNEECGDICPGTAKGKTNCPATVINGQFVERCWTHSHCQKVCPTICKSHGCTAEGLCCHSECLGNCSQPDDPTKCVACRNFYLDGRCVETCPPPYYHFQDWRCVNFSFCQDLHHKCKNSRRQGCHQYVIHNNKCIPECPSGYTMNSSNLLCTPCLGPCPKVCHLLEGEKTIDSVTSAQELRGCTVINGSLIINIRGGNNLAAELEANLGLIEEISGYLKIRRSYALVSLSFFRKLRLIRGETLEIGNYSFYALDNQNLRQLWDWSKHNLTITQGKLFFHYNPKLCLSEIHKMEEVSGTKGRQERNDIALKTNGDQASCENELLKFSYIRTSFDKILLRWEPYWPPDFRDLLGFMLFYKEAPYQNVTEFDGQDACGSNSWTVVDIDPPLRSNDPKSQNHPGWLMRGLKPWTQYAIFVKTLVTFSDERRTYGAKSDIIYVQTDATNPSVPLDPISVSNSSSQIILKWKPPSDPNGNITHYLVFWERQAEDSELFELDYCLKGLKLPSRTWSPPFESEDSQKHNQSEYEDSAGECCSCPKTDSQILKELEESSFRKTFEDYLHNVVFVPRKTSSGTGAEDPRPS
Insulin receptor (Homo sapiens), sequence (P06213 763-1382 limits assumed): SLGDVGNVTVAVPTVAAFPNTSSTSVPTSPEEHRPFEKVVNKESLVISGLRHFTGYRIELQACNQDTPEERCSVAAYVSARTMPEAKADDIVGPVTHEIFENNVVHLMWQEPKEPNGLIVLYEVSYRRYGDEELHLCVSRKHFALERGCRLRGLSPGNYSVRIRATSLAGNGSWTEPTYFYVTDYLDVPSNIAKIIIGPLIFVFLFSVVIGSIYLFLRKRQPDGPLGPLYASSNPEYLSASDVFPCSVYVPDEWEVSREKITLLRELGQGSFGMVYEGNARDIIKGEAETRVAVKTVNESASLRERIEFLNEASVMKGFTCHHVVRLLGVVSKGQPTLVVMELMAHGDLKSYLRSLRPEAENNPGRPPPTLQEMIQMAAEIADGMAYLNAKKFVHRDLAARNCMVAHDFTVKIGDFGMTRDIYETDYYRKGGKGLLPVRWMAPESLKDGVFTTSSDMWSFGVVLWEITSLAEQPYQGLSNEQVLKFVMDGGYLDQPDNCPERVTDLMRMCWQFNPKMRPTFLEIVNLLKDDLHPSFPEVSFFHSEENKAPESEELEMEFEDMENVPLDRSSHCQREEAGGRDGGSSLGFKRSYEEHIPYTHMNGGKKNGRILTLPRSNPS

For `C[C@@H](Oc1cc(-n2cnc3ccc(OC[C@@H](O)CO)cc32)sc1C(N)=O)c1ccccc1Cl`, the inhibition in assay [1] worked out at 91.4%; in assay [2] it was 92.2%; in assay [3], 93.5%; in assay [4], 1.27%; in assay [5] it was 8.15%; in assay [6], 3.69%. Further, the inhibition in assay [7] was 22.8%; in [8], 0.22%; in assay [9], 9.24%; in assay [10], 0.14%; in assay [11] it was 5.15%; in assay [12] it was -0.15%. For the same compound, the inhibition is 6.39% in assay [13]; -1.52% in assay [14]; -0.34% in assay [15]; 0.87% in [16]; 0.26% in assay [17]; -2.17% in assay [18]. In addition, the inhibition in [19] was -2.11%; in [20], 0.28%.
On to `O=C1Nc2ccc(-c3cccnc3)cc2C1=Cc1cc(Br)c(O)c(Br)c1`, for which the inhibition stood at 0.27% in assay [1]; 3.43% in [2]; 7.7% in assay [3]; 6.45% in assay [4]; 13.7% in assay [5]; 2.46% in [6]. In addition, the inhibition was determined as 4.42% in [7]; 4.24% in assay [8]; 7.78% in assay [9]; 2.17% in [10]; 10.5% in assay [11]; 3.63% in assay [12]. Also, the inhibition came to 11.1% in assay [13]; 3.8% in assay [14]; 4.14% in assay [15]; 3.63% in [16]; 0.1% in [17]; 4.28% in assay [18]. Also, the inhibition amounted to 2.51% in [19] and 1.58% in assay [20].
As for `NS(=O)(=O)c1cccc(-c2cc3ccncc3cc2OCc2ccccc2)c1`, the inhibition in assay [1] was 5.52%; in assay [2] it was 3.05%; in [3], 4.2%; in assay [4] it was 7.53%; in assay [5], -1.3%; in assay [6] it was 15.2%. The inhibition was determined as 18.5% in assay [7]; 4.7% in [8]; 5.36% in assay [9]; 4.1% in assay [10]; 4.87% in assay [11]; 7.87% in assay [12]. Further, the inhibition amounted to 11.1% in assay [13]; 9.68% in assay [14]; 10.4% in assay [15]; 2.6% in [16]; 4.4% in assay [17]; 2.82% in assay [18]. Moreover, the inhibition in [19] came to 1.54%; in [20] it was 1.77%.
As for `COc1ccc(-c2nn3ncccc3c2-c2ccnc(Nc3cccc(C(F)(F)F)c3)n2)cc1`, the inhibition in assay [1] was 3.9%; in assay [2], 1.94%; in assay [3] it was 0.44%; in assay [4] it was 5.91%; in assay [5], -4.73%; in assay [6], 1.62%. Moreover, the inhibition in assay [7] was determined as 10.2%; in [8], 2.47%; in assay [9], 19.4%; in assay [10], 1.38%; in [11] it was 7.59%; in assay [12], 4.3%. For the same compound, the inhibition in assay [13] is 8.02%; in [14] it was -1.5%; in [15] it was 0.2%; in assay [16] it was 0.4%; in assay [17], 2.59%; in assay [18], 1.52%. The inhibition in assay [19] turned out to be 1.54%; in assay [20] it was 0.45%.

The record behind these values is ChEMBL document CHEMBL1961873, “Compounds: GSK PKIS; Assays: Nanosyn kinase panel” (2012).
